This assay is described as follows: inhibitors of DUX4-driven ZSCAN4 reporter expression, primary screen, 293T cells, Gaussia and Italica luciferase (AID 1224904).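 On activity change, negative = inhibition: 0% = median of neutral control wells and -100% = median of positive control wells.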 As to conditions: 293T-iDUX4 ZSCAN4-Gaussia luciferase reporter, 24 h, stronger effect = lower value, concentration not given here; for Gaussia minus Italica difference: measured here: selective DUX4 reporter inhibition. In general terms: A reporter such as luciferase makes a cellular process visible.

Setting [1] is: measured here: Italica tet-on control reporter.

About 290 (0.78%) of roughly 37,000 compounds were called active. Not shown: some 10% with an inconclusive outcome.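 How the source made its calls: active means mean inhibition of at least 10% in the main channel, exceeding the control channel by a set limit; inconclusive means inhibition of 10% or more but channel gap under a set limit; inactive means mean inhibition below 10%.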 The entries come from a sample that favours actives as a whole.

Regarding `COc1ccc(CNC(=O)C[C@H]2C[C@@H]3c4cc(NC(=O)NC5CCCC5)ccc4O[C@@H]3[C@H](CO)O2)cc1`, the activity change, negative = inhibition was 8.81% (inactive) and the Gaussia minus Italica difference was 1.96%. In addition, the activity change, negative = inhibition under setting [1] amounted to 6.85%.
In the same order, the values of `Cc1ccc(S(=O)(=O)N(C)C[C@H]2OCc3ccccc3-c3ccccc3C(=O)N([C@@H](C)CO)C[C@@H]2C)cc1` are 10.1% (inactive), 7.63% and 2.48%.
The like results for `CCCNC(=O)N1CCC2(CC1)CN(C(=O)c1cccnc1)[C@@H](CO)c1[nH]c3cc(OC)ccc3c12` were, in that order, 8.76% (inactive), 12.5% and -3.75%.
In the same order, the values of `COc1ccc2c3c(n(C)c2c1)[C@H](CO)N(Cc1ccc(F)cc1)CC31CCN(C)CC1` are -2.1% (inactive), -2.85% and 0.744%.
Take `CN(C)C(=O)[C@@H]1[C@@H](CO)[C@@H]2Cn3c(cccc3=O)[C@H]1N2CC1CCCCC1`: the activity change, negative = inhibition is -1.56% (inactive) and the Gaussia minus Italica difference is 3%. For the same compound, under setting [1], the activity change, negative = inhibition was -4.57%.
Take `CS(=O)(=O)N1C[C@@H](O)COC[C@@H]2O[C@H](CC(=O)NC3Cc4ccccc4C3)CC[C@H]21`: the activity change, negative = inhibition was 6.74% (inactive) and the Gaussia minus Italica difference worked out at 9.82%. Besides, the activity change, negative = inhibition under setting [1] turned out to be -3.08%.
In the same order, the values of `CC(C)CN(C[C@@H]1N[C@@H](CO)[C@H]1c1ccccc1)C(=O)CN(C)C` are 0.487% (inactive), -0.462% and 0.95%.
The like results for `O=C(CC1CC1)Nc1ccc2c(c1)[C@@H]1C[C@@H](CC(=O)NC3CCCCC3)O[C@H](CO)[C@@H]1O2` were, in that order, 5.02% (inactive), -0.425% and 5.44%.
The like results for `O=C(C[C@@H]1CC[C@H]2[C@@H](COC[C@@H](O)CN2C(=O)Nc2ccc(Cl)cc2)O1)NC1Cc2ccccc2C1` were, in that order, 3.16% (inactive), -7.28% and 10.4%.
As to `CO[C@H]1CN(C)C(=O)c2ccc(NS(C)(=O)=O)cc2OC[C@@H](C)N(Cc2ccccc2)C[C@@H]1C`, the activity change, negative = inhibition is 3.45% (inactive) and the Gaussia minus Italica difference is 1.71%. Also, under setting [1], the activity change, negative = inhibition turned out to be 1.74%.
The like results for `CN1CCN(C(=O)C[C@@H]2CC[C@@H]3[C@H](COC[C@@H](O)CN3Cc3cccc(F)c3)O2)CC1` were, in that order, 4.3% (inactive), 5.51% and -1.22%.
The like results for `C[C@H](NC(=O)C[C@H]1C=C[C@H](NS(=O)(=O)c2cccc(F)c2)[C@@H](CO)O1)c1ccccc1` were, in that order, 2.8% (inactive), 1.67% and 1.12%.
In the same order, the values of `O=C(C[C@H]1CC[C@@H]2[C@H](COC[C@H](O)CN2S(=O)(=O)c2ccccc2)O1)N1CCOCC1` are 7.87% (inactive), -0.196% and 8.06%.
With `CCS(=O)(=O)N1Cc2cc(C(=O)N(C)C)nc(-c3cccc(-c4ccc(C#N)cc4)c3)c2[C@H]1CCO`, the activity change, negative = inhibition is 0.897% (inactive) and the Gaussia minus Italica difference was -1.75%. Further, under setting [1], the activity change, negative = inhibition stood at 2.65%.
In the same order, the values of `CCCNC(=O)Nc1ccc2c(c1)C(=O)N(C)[C@@H]1CC[C@@H](CC(=O)NC)O[C@H]1CO2` are 5.07% (inactive), -2.97% and 8.03%.
In the same order, the values of `O=C(C[C@H]1CC[C@@H]2[C@H](COC[C@@H](O)CN2C(=O)Nc2ccc(Cl)cc2)O1)NC1Cc2ccccc2C1` are -9.05% (inactive), -8.14% and -0.9%.
`CCC(=O)N1C[C@@H](C)[C@H](OC)CN(C)C(=O)c2cc(NC(=O)c3cc(C)on3)ccc2OC[C@@H]1C`: the activity change, negative = inhibition is -1.43% (inactive) and the Gaussia minus Italica difference is -3.85%. The activity change, negative = inhibition under setting [1] is 2.42%.
In the same order, the values of `COCC(=O)N1[C@@H](CO)[C@H](c2ccccc2)C12CN(C(=O)NC1CCCCC1)C2` are 12.7% (inactive), 8.54% and 4.2%.
As for `O=C(NC[C@@H]1[C@@H](c2ccccc2)[C@H](CO)N1C(=O)Cc1cccnc1)C1CC1`, the activity change, negative = inhibition was 3.18% (inactive) and the Gaussia minus Italica difference stood at -1.42%. Moreover, the activity change, negative = inhibition under setting [1] was determined as 4.6%.
The like results for `O=C(C1CCC1)N1CC2(C1)[C@H](c1ccccc1)[C@H](CO)N2Cc1nccs1` were, in that order, 12.8% (inactive), 10.6% and 2.26%.
The like results for `COc1cc(CN2CC3(CN(S(=O)(=O)c4cn(C)cn4)C3)c3c(n(C)c4cc(OC)ccc34)[C@H]2CO)cc(OC)c1` were, in that order, -2.88% (inactive), -2.57% and -0.316%.
For `CCCNC(=O)C[C@H]1CC[C@H]2[C@H](COc3ccc(NC(=O)CC)cc3C(=O)N2C)O1`, the activity change, negative = inhibition was 2.97% (inactive) and the Gaussia minus Italica difference is 4.79%. Also, under setting [1], the activity change, negative = inhibition was -1.81%.
As to `CCCNC(=O)N1C[C@@H](O)COC[C@H]2O[C@H](CC(=O)N3CCC(Cc4ccccc4)CC3)CC[C@@H]21`, the activity change, negative = inhibition was -2.96% (inactive) and the Gaussia minus Italica difference is -0.719%. Besides, the activity change, negative = inhibition under setting [1] was found to be -2.25%.
In the same order, the values of `Cc1ccccc1S(=O)(=O)N(C)C[C@@H]1OCc2ccccc2-c2c(n(C)c3ccccc23)C(=O)N([C@H](C)CO)C[C@H]1C` are -34% (active), -27.3% and -6.75%.
The like results for `CCCN1[C@H](C(=O)N2CCCCC2)[C@@H](CO)[C@@H]2Cn3c(ccc(-c4ccccc4F)c3=O)[C@@H]21` were, in that order, -5.69% (inactive), -5.56% and -0.135%.
In the same order, the values of `COc1ccc(S(=O)(=O)N2CC[C@@H]3[C@@H](CO)Nc4ccc(C#Cc5cccnc5)cc4[C@@H]32)cc1` are 2.41% (inactive), 10.4% and -7.96%.
With `O=C(NCC1CC1)[C@@H]1[C@@H](CO)[C@@H]2Cn3c(ccc(-c4ccncc4)c3=O)[C@@H]2N1Cc1cocn1`, the activity change, negative = inhibition is -0.331% (inactive) and the Gaussia minus Italica difference is 1.11%. Further, the activity change, negative = inhibition under setting [1] was -1.44%.

The values are drawn from PubChem BioAssay AID1224904 (Broad Institute, 2016).
